Only some compounds are listed: those with a hit (about 3.1% of all), similar ones and a draw of the others.
PLK1 PBD inh = PLK1 (human) polo-box domain binding inhibition | 360,000 tested, 2.8% active | Potency, µM, most hits filed as inhibitors | Plk1 PBD binding of FITC phosphopeptide, fluorescence polarization | AID 720504; note: series mostly up to about 57 µM; nearly all actives have a fitted effect of over 65% in size
VDR inh = inhibitors of human vitamin D receptor; P11473; VDR-SRC2-3 peptide fluorescence polarization, 2 h; Potency, µM, most hits filed as inhibitors; 400,000 tested, 0.93% active
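VDR–SRC2-3 interaction, FP format. Cmpds 23 nl via pintool, brief spin, 2 h ambient incubation.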
PI4K2A block = blocks human PI4K2A kinase activity; purified PI4K2A, ADP-Glo luminescence, 1 h; hits give low values; activity change, negative = inhibition, % at 76.9 µM; 420,000 tested, 0.13% active; AID 1346378; in the data active = activity change below about -50%; inconclusive = mostly about -30% to -49%
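ADP-Glo luminescence measured ADP generated by PI4K2A enzyme (4 ug/mL before mixing) with 1.2 mM PI substrate (pre-mix) and 300 microM ATP (pre-mix). Tris pH7.5 buffer with MgCl2, Triton X-100; 1 h reaction at ambient temperature.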
GLS inh = inhibitors of human glutaminase (GLS); O94925; AID 624170; Potency, µM (doses to about 45.5 µM), hits mostly inhibitors; 410,000 tested, 0.21% active; GLS enzymatic activity, qHTS titration
Target sequence (O94925 whole entry, looked up): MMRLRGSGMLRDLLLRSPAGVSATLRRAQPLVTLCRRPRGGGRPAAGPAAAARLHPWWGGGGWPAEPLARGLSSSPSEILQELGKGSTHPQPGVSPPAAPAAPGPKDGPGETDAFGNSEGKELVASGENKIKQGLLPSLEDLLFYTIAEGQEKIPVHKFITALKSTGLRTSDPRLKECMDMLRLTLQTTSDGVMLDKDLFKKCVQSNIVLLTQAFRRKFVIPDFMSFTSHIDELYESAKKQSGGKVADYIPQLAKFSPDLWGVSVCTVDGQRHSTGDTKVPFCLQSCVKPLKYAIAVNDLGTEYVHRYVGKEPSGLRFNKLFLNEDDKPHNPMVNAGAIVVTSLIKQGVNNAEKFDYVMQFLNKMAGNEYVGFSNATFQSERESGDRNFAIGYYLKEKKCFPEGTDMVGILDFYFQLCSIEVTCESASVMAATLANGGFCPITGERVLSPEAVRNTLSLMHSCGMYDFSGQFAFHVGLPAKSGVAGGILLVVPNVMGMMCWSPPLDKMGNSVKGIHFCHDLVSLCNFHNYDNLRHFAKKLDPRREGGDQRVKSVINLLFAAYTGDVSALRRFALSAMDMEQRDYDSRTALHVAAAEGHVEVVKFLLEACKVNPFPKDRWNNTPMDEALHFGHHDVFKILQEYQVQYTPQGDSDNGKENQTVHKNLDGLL
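Enzyme dispensed in phosphate buffer (45 mM, pH 8.2, 0.02% Tween-20), compounds pinned in, then 1 mM L-glutamine solution and the glutamate oxidase–HRP–Amplex Red mix added; fluorescence read immediately and again after 30 min at room temperature.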
KAT2A inh = inhibitors of human GCN5L2 histone acetyltransferase; GCN5L2 HAT assay, ThioGlo1 CoA-SH fluorescence; 390,000 tested, 0.21% active; Potency, µM (titrated, usually from 58.9 µM), most hits filed as inhibitors; Q92830
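ThioGlo1-coupled HAT assay: 20nM GCN5L2, 70uM acetyl-CoA, 75uM H3(1-25) peptide, pH 7.5. Fluorescence read at 340/540nm at start and after 20 min at room temperature.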
A number is an active result; [ ] = another dose, or the depositor's remark. Unless noted, calls come from the whole dose curve; as a rule, active = well fitted curve in the direction sought with a large enough effect; inconclusive = small, poorly fitted or top-dose-only effect, or another doubt; inactive = no such curve, though single readings can be large; an effect the other way counts as inactive or inconclusive.

Screening Cc1ccc(/C(=N\S(=O)(=O)c2ccc(Br)cc2)Nc2ccccc2C)cc1 returned PLK1 PBD inh inactive, VDR inh inactive, PI4K2A block inactive, GLS inh inactive and KAT2A inh inactive.
`O=C(O)c1c2c(nc3ccccc13)/C(=C/c1ccc(O)cc1)CC2` gave PLK1 PBD inh 18.9µM, VDR inh inactive, PI4K2A block inactive, GLS inh inconclusive and KAT2A inh inconclusive.
`Cc1[nH]c2ccccc2c1C(=O)CSC(=S)N1CCCCC1` gave PLK1 PBD inh inactive, VDR inh inactive, PI4K2A block inactive, GLS inh inactive and KAT2A inh inactive.
Screening CCOC(=O)c1c(NC(=O)Cn2nc(C(F)F)cc2C(F)F)sc(C)c1C returned PLK1 PBD inh inactive, VDR inh inactive, PI4K2A block inactive, GLS inh inactive and KAT2A inh inactive.
Screening Cc1noc(C)c1-c1ccc2ncnc(N(C)Cc3ccco3)c2c1 returned VDR inh inconclusive and KAT2A inh inactive.
For Nc1c(C(=O)Nc2ccc(Cl)c(C(F)(F)F)c2)sc2nc(-c3ccncc3)ccc12 the results were VDR inh inactive, PI4K2A block inactive, GLS inh inactive and KAT2A inh inactive.
CC1(C)CC(=O)C2=C(C1)O[C@@]1(CCCCN3C(=O)c4ccccc4C3=O)Cc3ccccc3C2O1 was read as KAT2A inh inactive[12.7 µM].
For COc1ccc(CC(=O)N(C)CC(=O)Nc2ccccc2SC)cc1 the results were PLK1 PBD inh 24µM, VDR inh inconclusive, PI4K2A block inactive, GLS inh inconclusive and KAT2A inh inactive.
For COC(=O)c1ccccc1NC(=O)CSc1c2c(nc3ccc(Cl)cc13)CCCC2 the results were VDR inh inactive, PI4K2A block inactive, GLS inh inactive and KAT2A inh inactive.
Cc1ccc(S(=O)(=O)c2nnn3c2nc(NC2CCCCC2)c2sccc23)cc1C was read as VDR inh inactive, PI4K2A block inactive, GLS inh inactive and KAT2A inh inactive.
`O=C(CSc1nnc(C2COc3ccccc3O2)o1)N1CCCC1` (centres undefined) gave PLK1 PBD inh 21.2µM, VDR inh inconclusive, PI4K2A block inactive, GLS inh inactive and KAT2A inh inactive.
`COc1cc(S(=O)(=O)NCc2ccccn2)ccc1Cl` gave PLK1 PBD inh 23.8µM, VDR inh inconclusive, PI4K2A block inactive, GLS inh inconclusive and KAT2A inh inactive.
For CCOC(=O)Cn1cnc2c(cnn2-c2ccc(OC)cc2)c1=O the results were PLK1 PBD inh inactive, VDR inh inactive, PI4K2A block inactive, GLS inh inactive and KAT2A inh inactive.
Screening CCCC(C)c1nnc(NC(=O)CN2C(=O)c3ccccc3C2=O)s1 (centres undefined) returned PLK1 PBD inh 27µM, VDR inh inactive, PI4K2A block inactive, GLS inh inactive and KAT2A inh inactive.
For CCN(CC)c1ccc(SS(=O)(=O)O)cc1 the results were PLK1 PBD inh 6.7µM, VDR inh 79.4µM, PI4K2A block inactive, GLS inh inactive and KAT2A inh inactive.
For Cc1ccc(-n2ncc3c2CC(C)(C)CC3NC(=O)CCCN2CCCCC2=O)cc1 (centres undefined) the results were PLK1 PBD inh 26.7µM, VDR inh inactive, PI4K2A block inactive, GLS inh inactive and KAT2A inh inconclusive.
For Cc1ccc(-c2nc3ncccn3c2NC2CCCC2)o1 the results were PLK1 PBD inh inactive, VDR inh inactive, PI4K2A block inactive, GLS inh inactive and KAT2A inh inactive.
Cc1nn(-c2cccc(C(F)(F)F)c2)c(Cl)c1/C=N/Nc1cccc(C(=O)O)c1 was read as PLK1 PBD inh 23.8µM, VDR inh inconclusive, PI4K2A block inactive, GLS inh inactive and KAT2A inh inactive.
`CCCCN=C1NN=C(c2ccc(C)c(C)c2)CS1` gave PLK1 PBD inh 11µM, VDR inh inconclusive, PI4K2A block inactive, GLS inh inactive and KAT2A inh inactive.
O=C(NCCc1nnc2ccc(NCc3ccc(F)cc3)nn12)c1ccccc1 was read as PLK1 PBD inh inactive, VDR inh inactive, PI4K2A block inactive, GLS inh inactive and KAT2A inh inactive.
`COc1ccc(NC(=O)c2cc(S(=O)(=O)N3CCCC3)ccc2OC)cc1` gave PLK1 PBD inh 16.8µM, VDR inh inactive, PI4K2A block inactive, GLS inh inactive and KAT2A inh inactive.
Screening Cc1ccccc1C(=O)NC(=S)NCC1CCCO1 (centres undefined) returned PLK1 PBD inh inactive, VDR inh inactive, PI4K2A block inactive, GLS inh inactive and KAT2A inh 2.5µM.
For O=[N+]([O-])c1ccc(Oc2cccc(C(F)(F)F)c2)nc1 the results were PLK1 PBD inh 26.7µM, VDR inh inconclusive, PI4K2A block inactive, GLS inh inactive and KAT2A inh inactive.
Screening CS(=O)(=O)N1c2ccccc2C[C@H]1Cc1cc2ccccc2o1 returned PI4K2A block inactive.
Screening COc1ccc2[nH]c(=S)[nH]c2c1 returned PLK1 PBD inh inactive, VDR inh inactive, PI4K2A block inactive, GLS inh inactive and KAT2A inh inactive.
CCc1ccc(/C=C2\CN(CC)Cc3c2nc2ccccc2c3C(=O)O)cc1 was read as PLK1 PBD inh inactive, VDR inh inactive, PI4K2A block inactive, GLS inh inactive and KAT2A inh 2µM.
Screening CCCCCCCCCCCCCCCCCCNc1ccn(C2OC(COP(=O)(O)OCC3OC(n4cc(F)c(=O)[nH]c4=O)CC3O)C(O)C2O)c(=O)n1 (centres undefined) returned PLK1 PBD inh 27µM, VDR inh inconclusive, PI4K2A block inactive and GLS inh inactive.
For COc1cc2c(cc1OC)C(C)N(C(=O)c1cc(Cl)nc(Cl)c1)CC2 (centres undefined) the results were PLK1 PBD inh inactive, VDR inh inactive, PI4K2A block inactive, GLS inh inactive and KAT2A inh inactive.
`COc1ccc(N=N/C(=C\O)C(=O)c2cccs2)cc1` gave PLK1 PBD inh inactive, VDR inh inactive, PI4K2A block inactive, GLS inh inactive and KAT2A inh inactive.
`O=c1cc(N2CCCCC2)c(-c2ccccc2)nn1Cc1c(Cl)cccc1Cl` gave PLK1 PBD inh 27µM, VDR inh inactive, PI4K2A block inactive, GLS inh inactive and KAT2A inh inconclusive.
For CC1CCCCN1Cc1c(O)ccc2c(=O)c(-c3nc4ccccc4s3)coc12 (centres undefined) the results were PLK1 PBD inh 21.2µM, VDR inh inactive, PI4K2A block inactive, GLS inh inactive and KAT2A inh inactive.
`CCCCNC(=O)c1ccc2nc(-c3ccco3)c(-c3ccco3)nc2c1` gave PLK1 PBD inh 21.2µM, VDR inh 79.4µM, PI4K2A block inconclusive, GLS inh inactive and KAT2A inh inactive.
`COc1ccc(S(=O)(=O)CC(=O)c2cc3cccc(C)c3oc2=O)cc1` gave PLK1 PBD inh 27µM, VDR inh inactive, PI4K2A block inconclusive, GLS inh inactive and KAT2A inh inactive.
For COc1ccc([N+](=O)[O-])c2c1CCN2C(=O)CC[C@H](N)C(=O)O the results were VDR inh inactive and KAT2A inh inactive.

Bioassay records as filed in PubChem BioAssay.
